The campaign covered roughly 650,000 compounds. About 5,900 (0.91%) were called active. No stated cut-off is given here; in the data, active means inhibition above about 50%; inactive means the rest. The sample as a whole holds a higher share of actives than the screen did.

In the test the target is Microphthalmia-associated transcription factor (Homo sapiens) (UniProt O75030). Description: MITF inhibitors, primary screen, biochemical, AlphaScreen, human (AID 1259374).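 Further: 0% = vehicle wells with protein.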 As to conditions: AlphaScreen MITF homodimerization, bead proximity signal; at 2.6 µM; active compounds read high.
Sequence of Microphthalmia-associated transcription factor (Homo sapiens) (O75030 whole entry, looked up): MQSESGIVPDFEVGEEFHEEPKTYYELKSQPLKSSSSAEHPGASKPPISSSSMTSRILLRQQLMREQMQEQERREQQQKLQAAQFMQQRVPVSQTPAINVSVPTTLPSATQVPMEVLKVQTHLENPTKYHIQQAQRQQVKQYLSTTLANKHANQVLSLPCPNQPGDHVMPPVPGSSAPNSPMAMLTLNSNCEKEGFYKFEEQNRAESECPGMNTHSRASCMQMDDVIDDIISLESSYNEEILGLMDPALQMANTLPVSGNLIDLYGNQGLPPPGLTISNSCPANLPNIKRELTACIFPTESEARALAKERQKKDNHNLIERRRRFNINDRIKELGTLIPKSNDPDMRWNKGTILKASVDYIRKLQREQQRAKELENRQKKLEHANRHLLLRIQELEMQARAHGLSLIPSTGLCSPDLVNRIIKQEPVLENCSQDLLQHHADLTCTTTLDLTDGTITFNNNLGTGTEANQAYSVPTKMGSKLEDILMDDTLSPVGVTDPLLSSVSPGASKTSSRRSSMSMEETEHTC
With `Cc1ccc(S(=O)(=O)N2CCN(Cc3ccc(F)cc3)CC2)cc1`, the inhibition was 49.5% (inactive).
The same measure for `O=C(CCN1C(=O)/C(=C\c2ccco2)SC1=S)Nc1cccc(C(=O)O)c1`: 2.65% (inactive).
`COc1ccccc1-n1cnnc1SCC(=O)Nc1sc2c(c1C#N)CCCC2`: the inhibition is -6.73% (inactive).
Regarding `O=C1O/C(=C(\c2cccc3ccccc23)[N+](=O)[O-])c2ccccc21`, the inhibition is 7.98% (inactive).
As to `CCOc1ccc(CN2CCN(Cc3ccc(OCC)cc3)C(CCO)C2)cc1` (centres undefined), the inhibition is 8.91% (inactive).
Take `Cc1cc(NC(=O)CCC(=O)N(CC(=O)NC2CCCC2)c2ccc(F)cc2)no1`: the inhibition was -6.06% (inactive).
The figure for `COCCNCC(=O)Nc1cccc(C)c1C` is -3.31% (inactive); for `Cc1nc(NC2CC2)cc(-c2ccc(F)cc2)n1` it is 52.6% (active); for `Cn1ccnc1SCc1cc(=O)c(OC(=O)c2ccccc2I)co1` it is -3.29% (inactive).
For `CC1CN(C(=O)COC(=O)/C=C/c2ccco2)CC(C)O1` (centres undefined), the inhibition was 16.4% (inactive).
Turning to `NC(=O)c1c(/N=C/c2ccc([N+](=O)[O-])cc2)sc2c1CCCC2`, the inhibition is 7.76% (inactive).
The figure for `O=S(=O)(c1ccc(Cl)cc1)N1CCc2ccccc2C1` is 10.1% (inactive).
The same measure for `O=[N+]([O-])c1ccc(OCc2nnc(SCCN3CCOCC3)n2-c2ccccc2)cc1`: 53.2% (active); for `Clc1cc(Cl)c(OCCOc2ccccc2)c(/C=N/n2cnnc2)c1`: -17.6% (inactive); for `O=C(N/N=C/c1cc(Br)ccc1O)c1cc(Br)ccc1O`: 8.32% (inactive).
On to `COc1ccc(Cn2nnc(C(=O)Nc3cccc(Cl)c3)c2N)cc1`, for which the inhibition is 61.4% (active).
Turning to `CC(C)c1ccc(NC(=O)CSc2nnc(CNC(=O)c3ccccc3)n2C)cc1`, the inhibition was 14% (inactive).
Consider `CN(C)c1ccc(C2/C(=C(/O)c3ccccc3)C(=O)C(=O)N2CCO)cc1` (centres undefined), for which the inhibition is -0.75% (inactive).
For the molecule `CCc1ccc(NC(=O)C(=O)NCCCN2CCOCC2)cc1`, the inhibition was 12.7% (inactive).
Turning to `CC(=O)NC(c1ccccc1)c1ccc2cccnc2c1O` (centres undefined), the inhibition is 54.5% (active).
Take `COc1ccc(CN2CCN(C(=O)c3cccc(Cl)c3)CC2)cc1OC`: the inhibition was 27.7% (inactive).
Regarding `Cc1ccc(C(C)C)c(OCc2n[nH]c(=S)n2C)c1`, the inhibition is 2.35% (inactive).
Turning to `Cc1n[nH]c(=O)nc1N/N=C/c1cccs1`, the inhibition is 86.2% (active).
`Cc1ccc(CN2CCOCC2)c(C)c1`: the inhibition is -2.63% (inactive).
For the molecule `O=C(Oc1cccc(OC(=O)c2ccccc2)c1)c1ccccc1`, the inhibition is -0.91% (inactive).
Consider `CCCn1c(SCC(=O)Nc2ccc(C(C)=O)cc2)n[nH]c1=O`, for which the inhibition was -6.45% (inactive).
As for `CCN1CCN(CC(=O)N/N=C/c2cccc(Cl)c2)CC1`, the inhibition was 57.4% (active).
With `O=C(CCN1C(=O)C2CCCCC2C1=O)N1CCc2c(nc(N3CCCC3)[nH]c2=O)C1` (centres undefined), the inhibition was -0.41% (inactive).
As for `O=C1OC(c2ccccc2Cl)=N/C1=C\c1ccccc1[N+](=O)[O-]`, the inhibition is -1.22% (inactive).
Regarding `COc1ccc(NC(=O)CN2CCN(C)CC2)c(OC)c1`, the inhibition is 105% (active).
The same measure for `Cn1c(-c2ccccc2)cnc1NCc1cccc(F)c1`: 38% (inactive); for `CS(=O)(=O)N1CCC(c2nc3c(nnn3Cc3cccc(Cl)c3)c(=O)[nH]2)CC1`: 9.95% (inactive).
With `COc1cc([N+](=O)[O-])cc([N+](=O)[O-])c1NC(=O)N1CCOCC1`, the inhibition was 11.6% (inactive).
The figure for `CCN1CCN(CCOc2ccc(-c3ccccc3)cc2)CC1` is 76.4% (active); for `O=C(CCc1ccc2c(c1)OCO2)N1CCC(c2[nH]ncc2-c2ccccc2)CC1` it is -0.09% (inactive); for `CN1CC(CO)O/C1=C(C#N)\C=C1\Nc2ccccc2C1=O` (centres undefined) it is 21.7% (inactive).
With `COc1cc(OC)c(OC)cc1CN1CCN(C(=O)c2cccs2)CC1`, the inhibition is 35.6% (inactive).
On to `O=C(c1ccccc1)c1ccc(OCC(O)CNCC2CCCO2)cc1` (centres undefined), for which the inhibition is 12.1% (inactive).
Regarding `Cc1ccc(N(C(=O)C(C)Oc2ccccc2)C2C=CS(=O)(=O)C2)cc1` (centres undefined), the inhibition is -4% (inactive).
Regarding `Cc1nnc(N2CCC(Cc3ccccc3)CC2)c2ccccc12`, the inhibition is 66.8% (active).
With `CCOC(=O)c1sc2nc(SCC(=O)N3CCCC3)n(Cc3ccc(C)cc3)c(=O)c2c1C`, the inhibition is -3.14% (inactive).
The figure for `Cc1cc(C)nc(NC(=O)c2ccccc2Br)c1` is -3% (inactive); for `CC(C)(C)NCC(=O)Nc1c2c(nc3ccccc13)N(Cc1ccccc1)CC2` it is 63.8% (active); for `O=C(c1ccc(-n2c(=S)[nH]c3ccccc3c2=O)cc1)N1CCN(C2CCCCC2)CC1` it is 6.86% (inactive).
Turning to `COc1ccc(C(=O)N2CCN(Cc3ccccc3C(F)(F)F)CC2)cc1OC`, the inhibition was 83.3% (active).
On to `COc1cc(C2N=C(c3ccccc3)C(C)(C)N2O)ccc1O` (centres undefined), for which the inhibition was 2.87% (inactive).
`CSc1ccccc1C(=O)NCc1c(C)ncc2c1CCN(C(=O)c1cc(C)oc1C)C2`: the inhibition was 12.3% (inactive).
With `COc1ccc(OCCSc2nnc3nc(C)cc(C)n23)cc1`, the inhibition was 7.82% (inactive).
In the case of `O=CN1CCN(Cc2ccccc2Cl)CC1`, the inhibition was 3.26% (inactive).
For `COc1ccc(C(=O)N/N=C/c2ccc(O)c3ncccc23)cc1`, the inhibition was 100% (active).
For the molecule `C/C(=N\NC(=O)C(O)c1ccccc1)c1ccc2c(c1)CCCC2` (centres undefined), the inhibition was -5.38% (inactive).
The figure for `Cc1cc(OCC(O)CN2CCCC2)ccc1Cl` (centres undefined) is 8.73% (inactive).
Take `CCOc1ccccc1N(CC(=O)NC(C)(C)CC)C(=O)CCC(=O)Nc1nccs1`: the inhibition is -1.1% (inactive).
On to `CN(Cc1ccccc1)C(=O)CCC1CCN(C(=O)CCc2ccccn2)CC1`, for which the inhibition is -1.89% (inactive).
Turning to `CC(=O)Nc1ccc(C(=O)N/N=C/c2cccc(C)n2)cc1`, the inhibition was 9.97% (inactive).
Take `CC(=O)Nc1ccc(Oc2cc(NC(=O)c3cccc(F)c3)cc([N+](=O)[O-])c2)cc1`: the inhibition is 9% (inactive).
On to `O=C(COc1ccc(Cl)cc1Cl)Nc1cccc(Br)c1`, for which the inhibition was -1.08% (inactive).
With `O=C1C2C3CC(C(Br)C3Br)C2C(=O)N1C1CCCCC1` (centres undefined), the inhibition was -2.53% (inactive).
Consider `CN(C)/C=C/C=C/C=C1\CCC\C(=C/C=C/C=C/N(C)C)C1=O`, for which the inhibition is 98.9% (active).

Values taken from PubChem BioAssay AID1259374 (The Scripps Research Institute Molecular Screening Center, 2018).
